Reference: PubChem BioAssay (NCATS)
Results filed as inconclusive are left out. The source made the active and inactive calls. Unless noted, calls follow the shape of the dose curve; as a rule, active = well fitted curve in the direction sought with a large enough effect; inconclusive = small, poorly fitted or top-dose-only effect, or another doubt; inactive = no such curve, though single readings can be large; an effect the other way counts as inactive or inconclusive.

Assays:
[1] = AP1 Signaling Pathway (AID 357; active = well fitted curve in either direction with a large enough effect, not every such curve was filed as active;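 also: ME-180 reporter cells stimulated with EGF at its EC50 level; % is scaled to controls: 0 for no effect and ±100 for the full control effect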); conditions: ME-180 AP-1-bla reporter, EGF-induced, beta-lactamase ratio, 5 h; at 7.69 µM (top of the series) unless noted
Summary of the method: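 In this screen, ME-180 cells in Opti-MEM with 0.5% dialyzed FBS received EC50 EGF and compound titrations for 5 h. AP-1 reporter beta-lactamase was detected via CCF4 ratio, giving AC50 for positive and negative modulators.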

[2] = NFAT Signaling Pathway (AID 444; active = well fitted curve in either direction with a large enough effect, not every such curve was filed as active;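 also: carbachol stimulus at about its EC50 of 1 µM final; % is scaled to controls: 0 for no effect and ±100 for the full control effect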); conditions: Jurkat NFAT-bla M1, carbachol, beta-lactamase ratio, 5 h; at 7.69 µM (top of the series) unless noted
Summary of the method: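 Jurkat cells with NFAT-driven β-lactamase reporter and co-expressed M1 receptor, stimulated with carbachol (final 1 uM, ~EC50), compound titration, 5 h at 37 °C. CCF4 loaded 1 h at RT; 460/530 nm ratio gave %activity and AC50.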

[3] = Stat Signaling Pathway (AID 446; active = well fitted curve in either direction with a large enough effect, not every such curve was filed as active;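 also: ME-180 cervical cancer cells given 40 pM IL-6 alongside compound; SIE-controlled beta-lactamase reporter measured as 460/530 nm FRET emission ratio; % is scaled to controls: 0 for no effect and ±100 for the full control effect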); conditions: ME-180 SIE beta-lactamase reporter, IL-6 stimulated, 5 h; at 7.69 µM (top of the series) unless noted
Summary of the method: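 IL-6/STAT signaling read in ME-180 cells via an SIE beta-lactamase reporter. Stimulus was 40 pM IL-6 (its AC50) for 5 hrs, so both activation and inhibition register.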

[4] = biological target: Glucocorticoid receptor (Homo sapiens) (UniProt P04150); assay: GR-GFP Redistribution (AID 450;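 active = compounds whose dose series gives a full or clear partial fitted curve of increased nuclear translocation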; also: potency is read from the fitted curve at half-maximal effect); conditions: U2OS GR-GFP nuclear translocation, laser cytometry, 2 h
Glucocorticoid receptor (Homo sapiens), sequence (P04150 whole entry, looked up, the tested form may be a part): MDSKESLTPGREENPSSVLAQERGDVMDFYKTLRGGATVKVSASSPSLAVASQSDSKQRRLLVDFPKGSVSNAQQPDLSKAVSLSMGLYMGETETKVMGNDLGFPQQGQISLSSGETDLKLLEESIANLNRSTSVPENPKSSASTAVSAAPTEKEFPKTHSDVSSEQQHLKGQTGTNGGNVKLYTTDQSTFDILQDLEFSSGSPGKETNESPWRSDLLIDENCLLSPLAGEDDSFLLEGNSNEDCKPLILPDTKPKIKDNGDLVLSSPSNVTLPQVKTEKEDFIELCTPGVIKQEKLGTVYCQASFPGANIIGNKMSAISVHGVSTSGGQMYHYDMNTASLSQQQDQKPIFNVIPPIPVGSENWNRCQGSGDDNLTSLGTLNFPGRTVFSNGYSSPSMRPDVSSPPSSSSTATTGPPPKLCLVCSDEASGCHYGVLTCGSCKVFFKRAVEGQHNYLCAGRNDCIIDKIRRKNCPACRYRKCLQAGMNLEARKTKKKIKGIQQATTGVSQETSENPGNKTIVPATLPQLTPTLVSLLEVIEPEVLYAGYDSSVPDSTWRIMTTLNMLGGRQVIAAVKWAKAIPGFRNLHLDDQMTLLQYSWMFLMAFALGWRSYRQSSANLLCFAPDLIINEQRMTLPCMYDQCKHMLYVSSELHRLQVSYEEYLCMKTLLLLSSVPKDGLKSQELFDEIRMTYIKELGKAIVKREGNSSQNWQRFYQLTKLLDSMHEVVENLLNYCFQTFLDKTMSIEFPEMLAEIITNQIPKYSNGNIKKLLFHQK

[5] = biological target: Mitogen-activated protein kinase 10 (Mus musculus) (UniProt Q61831); assay: JNK3 AlphaScreen Assay (AID 530; active = well fitted curve in either direction with a large enough effect, not every such curve was filed as active;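 also: kinase came from lysate of stimulated human HepG2 cells; signal reports phosphorylation of biotinylated GST-cJun 1-79 at Ser73 with 10 µM ATP; % is scaled to controls: 0 for no effect and ±100 for the full control effect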)
Summary of the method: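 qHTS format: compounds tested as titrations against IL-1beta/TNF-alpha-activated HepG2 lysate JNK3 with biotin-GST-cJun substrate and 10 uM ATP at room temperature. Loss of anti-phospho-cJun AlphaScreen signal indicates inhibition.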

[6] = biological target: 3',5'-cyclic-AMP phosphodiesterase 4B (Homo sapiens) (UniProt Q07343); assay: qHTS Assay for Inhibitors of PDE-IV (AID 607; active = well fitted activation curve with a large enough effect in the main read-out, with a control signal flat, not every such curve was filed as active; also: % of control where 0% means no effect)
3',5'-cyclic-AMP phosphodiesterase 4B (Homo sapiens), sequence (Q07343 whole entry, looked up): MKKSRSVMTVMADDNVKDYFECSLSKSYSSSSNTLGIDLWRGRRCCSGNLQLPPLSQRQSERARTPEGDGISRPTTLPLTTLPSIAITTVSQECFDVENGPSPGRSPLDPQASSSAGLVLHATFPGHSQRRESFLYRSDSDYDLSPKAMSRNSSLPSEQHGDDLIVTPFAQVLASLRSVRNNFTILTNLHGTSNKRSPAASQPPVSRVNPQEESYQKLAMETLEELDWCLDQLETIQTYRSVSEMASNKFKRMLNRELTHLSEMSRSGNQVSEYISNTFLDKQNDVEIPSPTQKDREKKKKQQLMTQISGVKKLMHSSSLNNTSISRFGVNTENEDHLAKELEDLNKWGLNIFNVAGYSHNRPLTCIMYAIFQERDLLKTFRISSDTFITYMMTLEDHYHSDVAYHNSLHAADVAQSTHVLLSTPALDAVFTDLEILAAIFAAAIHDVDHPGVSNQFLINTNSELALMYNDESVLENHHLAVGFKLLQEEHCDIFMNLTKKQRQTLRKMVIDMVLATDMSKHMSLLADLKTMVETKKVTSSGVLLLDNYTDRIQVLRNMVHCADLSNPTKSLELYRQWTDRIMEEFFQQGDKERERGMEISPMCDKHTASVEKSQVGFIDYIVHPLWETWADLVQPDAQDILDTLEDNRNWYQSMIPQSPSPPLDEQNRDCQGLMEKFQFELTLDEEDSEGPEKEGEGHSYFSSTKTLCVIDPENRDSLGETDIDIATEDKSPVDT
Summary of the method: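 Live HEK293 cells with a modified cyclic nucleotide-gated (CNG) channel report intracellular cAMP via membrane-potential dye fluorescence (ex 535/em 590 nm). Endogenous PDE-IV was targeted. Compounds were tested at up to 22.9 uM final; RO 20-1724 100 uM served as control.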

[7] = biological target: Cytochrome P450 3A4 (Homo sapiens) (UniProt P08684); assay: qHTS Assay for Activators of Cytochrome P450 3A4 (AID 885); also: nearly all actives have a fitted effect of over 65% in size
Cytochrome P450 3A4 (Homo sapiens), sequence (P08684 whole entry, looked up): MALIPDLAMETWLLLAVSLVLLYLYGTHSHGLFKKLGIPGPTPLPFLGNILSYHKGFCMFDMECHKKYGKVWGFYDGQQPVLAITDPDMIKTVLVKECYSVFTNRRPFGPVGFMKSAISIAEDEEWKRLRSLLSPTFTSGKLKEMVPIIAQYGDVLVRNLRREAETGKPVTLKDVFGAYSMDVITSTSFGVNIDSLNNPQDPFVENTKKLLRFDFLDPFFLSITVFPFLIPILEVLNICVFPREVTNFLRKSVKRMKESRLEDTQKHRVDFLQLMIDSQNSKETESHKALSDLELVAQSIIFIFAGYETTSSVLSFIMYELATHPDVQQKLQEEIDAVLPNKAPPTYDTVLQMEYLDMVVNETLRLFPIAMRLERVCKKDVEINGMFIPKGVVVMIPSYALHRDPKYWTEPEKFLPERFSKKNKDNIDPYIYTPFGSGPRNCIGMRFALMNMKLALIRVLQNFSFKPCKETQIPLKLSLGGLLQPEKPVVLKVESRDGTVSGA
Summary of the method: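 Quantitative HTS format: compounds preincubated with 20nM human CYP3A4 and Luciferin-PPXE substrate at KM, reaction started by NADPH regeneration, stopped after 60 min, luciferase luminescence read 20 min later.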

[8] = biological target: Glucocorticoid receptor (Homo sapiens) (UniProt P04150); assay: GR-EFC Redistribution (AID 451; calls by dose curve; also: potency is read from the fitted curve at half-maximal effect); conditions: CHO-K1 GR-EFC translocation, beta-gal luminescence, 2 h
Summary of the method: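 CHO-K1 cells expressing nuclear EA and GR-ED fragments of b-gal; compounds titrated up to 46 uM final, 2 h at 37 C. GR nuclear translocation read as complemented b-gal luminescence after 1 h RT detection.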

[9] = biological target: Cytochrome P450 1A2 (Homo sapiens) (UniProt P05177); assay: p450-cyp1a2 (AID 410; calls by dose curve; also: potency is read from the fitted curve at half-maximal effect)
Cytochrome P450 1A2 (Homo sapiens), sequence (P05177 whole entry, looked up): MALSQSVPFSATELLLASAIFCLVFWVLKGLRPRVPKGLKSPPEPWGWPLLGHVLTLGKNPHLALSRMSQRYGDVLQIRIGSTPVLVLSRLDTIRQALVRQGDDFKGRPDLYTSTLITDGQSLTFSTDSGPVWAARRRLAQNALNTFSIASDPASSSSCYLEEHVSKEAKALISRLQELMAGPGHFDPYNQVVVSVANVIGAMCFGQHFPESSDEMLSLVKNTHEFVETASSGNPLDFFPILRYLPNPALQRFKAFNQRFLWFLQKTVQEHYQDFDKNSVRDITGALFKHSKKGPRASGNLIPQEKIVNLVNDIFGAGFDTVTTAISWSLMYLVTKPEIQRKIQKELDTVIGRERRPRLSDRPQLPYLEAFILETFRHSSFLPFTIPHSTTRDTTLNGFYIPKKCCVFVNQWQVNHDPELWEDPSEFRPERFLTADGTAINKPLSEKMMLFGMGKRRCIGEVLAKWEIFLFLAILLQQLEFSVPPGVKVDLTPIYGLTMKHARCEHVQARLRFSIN
Summary of the method: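 Human CYP1A2 (20nM) demethylated Luciferin-ME at its Km (100uM) in 100mM KPO4. After 10 min compound preincubation, NADPH regeneration ran the reaction 60 min at room temperature. Luciferin was read by luminescence, normalized to 57 uM furafylline.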

[10] = biological target: Cytochrome P450 2C9 (Homo sapiens) (UniProt P11712); assay: qHTS Assay for Inhibitors and Substrates of Cytochrome P450 2C9 (AID 883); also: % is scaled to controls: 0 for no effect and ±100 for the full control effect; nearly all actives have a fitted effect of over 60% in size
Cytochrome P450 2C9 (Homo sapiens), sequence (P11712 whole entry, looked up): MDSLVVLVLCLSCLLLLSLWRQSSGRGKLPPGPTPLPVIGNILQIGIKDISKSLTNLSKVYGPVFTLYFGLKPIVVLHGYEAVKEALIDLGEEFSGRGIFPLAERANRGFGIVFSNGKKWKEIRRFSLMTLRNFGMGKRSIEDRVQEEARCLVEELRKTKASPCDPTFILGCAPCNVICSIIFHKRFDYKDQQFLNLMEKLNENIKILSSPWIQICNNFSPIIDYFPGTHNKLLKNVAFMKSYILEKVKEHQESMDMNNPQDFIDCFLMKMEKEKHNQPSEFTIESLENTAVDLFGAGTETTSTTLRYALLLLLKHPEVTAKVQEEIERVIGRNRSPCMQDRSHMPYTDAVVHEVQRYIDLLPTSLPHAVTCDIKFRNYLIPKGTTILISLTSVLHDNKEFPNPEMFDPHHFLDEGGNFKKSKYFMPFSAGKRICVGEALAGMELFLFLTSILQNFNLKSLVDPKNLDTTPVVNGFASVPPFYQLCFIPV
Summary of the method: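 Human CYP2C9 (10nM) with Luciferin-H at 100uM (its KM) in 25mM KPO4; compound preincubated 10 min at 37C, then NADPH regeneration for 60 min at 37C. Luciferin read by luminescence after detection reagent; normalized to 57uM sulphaphenazole as full inhibition.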

[11] = biological target: Cytochrome P450 2D6 (Homo sapiens) (UniProt P10635); assay: qHTS Assay for Inhibitors and Substrates of Cytochrome P450 2D6 (AID 891);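 also: luciferin methyl ether substrate demethylated by CYP2D6 with NADPH regeneration; % is scaled to controls: 0 for no effect and ±100 for the full control effect; nearly all actives have a fitted effect of over 60% in size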
Summary of the method: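 Human CYP2D6 (5 nM) with 30 uM Luciferin-ME EGE (at Km) in 100 mM KPO4, compound preincubated 10 min, then NADPH regeneration system for 60 min at room temperature. Luciferin read by luminescence; normalized to 1.43 uM quinidine.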

[12] = biological target: Cytochrome P450 2C19 (Homo sapiens) (UniProt P33261); assay: qHTS Assay for Inhibitors and Substrates of Cytochrome P450 2C19 (AID 899); also: nearly all actives have a fitted effect of over 60% in size; also: potency is read from the fitted curve at half-maximal effect
Cytochrome P450 2C19 (Homo sapiens), sequence (P33261 whole entry, looked up): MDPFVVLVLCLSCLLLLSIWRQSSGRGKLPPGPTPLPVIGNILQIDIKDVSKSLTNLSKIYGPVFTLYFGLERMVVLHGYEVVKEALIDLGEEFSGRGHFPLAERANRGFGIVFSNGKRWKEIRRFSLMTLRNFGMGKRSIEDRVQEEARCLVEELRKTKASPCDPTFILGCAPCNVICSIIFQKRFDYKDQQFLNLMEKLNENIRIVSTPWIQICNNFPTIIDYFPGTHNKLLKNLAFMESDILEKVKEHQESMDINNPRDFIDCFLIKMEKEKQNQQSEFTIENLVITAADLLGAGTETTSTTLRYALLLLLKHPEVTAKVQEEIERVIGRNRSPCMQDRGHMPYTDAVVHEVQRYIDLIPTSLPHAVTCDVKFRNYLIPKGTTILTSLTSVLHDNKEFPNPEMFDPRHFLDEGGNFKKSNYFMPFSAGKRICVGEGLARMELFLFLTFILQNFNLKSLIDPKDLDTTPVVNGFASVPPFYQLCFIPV
Summary of the method: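 5 nM human CYP2C19 with 10uM Luciferin-H EGE (at KM) in 50mM KPO4, compound preincubated 10 min at 37C, then NADPH regeneration for 60 min at 37C. Luciferin read by luminescence after detection reagent; normalized to 57uM ketoconazole as full inhibition.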

[13] = biological target: Guanine nucleotide-binding protein G(i) subunit alpha-1 (Homo sapiens) (UniProt P63096); assay: qHTS Assay for Inhibitors of RGS12 GoLoco Motif Activity (Green Fluorophore) (AID 879);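 also: 0% = labeled peptide with Gαi1 and full inhibition = labeled peptide alone without protein; negative values mean loss of peptide binding seen as reduced polarization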
Guanine nucleotide-binding protein G(i) subunit alpha-1 (Homo sapiens), sequence (P63096 whole entry, looked up): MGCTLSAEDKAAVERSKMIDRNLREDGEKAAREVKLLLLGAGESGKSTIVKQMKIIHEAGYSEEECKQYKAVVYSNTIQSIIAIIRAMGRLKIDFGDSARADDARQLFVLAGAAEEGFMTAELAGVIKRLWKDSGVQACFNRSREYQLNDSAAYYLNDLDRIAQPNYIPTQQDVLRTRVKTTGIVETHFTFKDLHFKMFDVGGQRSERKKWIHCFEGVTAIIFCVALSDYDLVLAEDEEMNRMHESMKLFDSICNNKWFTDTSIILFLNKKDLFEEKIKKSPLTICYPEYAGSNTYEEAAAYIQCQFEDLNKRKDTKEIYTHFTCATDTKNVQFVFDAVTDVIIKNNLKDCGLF
Summary of the method: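 Fluorescence polarization assay: 50 nM Gαi1 with 10 nM FITC-labeled RGS12 GoLoco peptide in 10 mM Tris pH 7.5, 150 mM NaCl, 0.1 mM GDP, 0.05% NP40, 10 min at room temperature with compound.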

[14] = qHTS Assay for Identification of Small Molecule Antagonists for NFkB Signaling Pathway (AID 895; active = well fitted inhibition curve with a large enough effect in the signal ratio, with a control signal flat, not every such curve was filed as active; the % refers to the signal ratio; also: % is scaled to controls: 0 for no effect and ±100 for the full control effect)
Summary of the method: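 ME-180 NFkB-bla cells (beta-lactamase under NFkB response element), plated overnight, treated with compound then 10 pM TNF alpha (about EC50) for 5 hrs at 37 C. LiveBLAzer FRET read at 460/530 nm emission, 405 nm excitation.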

[15] = qHTS Assay for Identification of Small Molecule Agonists for Thrombopoietin (TPO) Signaling Pathway (AID 917); also: % is scaled to controls: 0 for no effect and ±100 for the full control effect
Summary of the method: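 Murine Ba/F3 cells stably expressing human TPO receptor and a Glycoprotein IIb promoter–luciferase reporter were IL-3-starved overnight, then treated with compounds plus TPO (26 pM final, its EC50) for 24 hrs at 37 C; luminescence was read.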

[16] = biological target: Muscarinic acetylcholine receptor M1 (Rattus norvegicus) (UniProt P08482); assay: qHTS Assay for Antagonists of Acetylcholine Muscarinic M1 Receptor: Kinetic Measurement of Intracellular Calcium Response (AID 943);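 also: Fluo-4 calcium signal as peak divided by basal fluorescence over 4 min; nearly all actives have a fitted effect of over 75% in size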
Summary of the method: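 CHO cells stably expressing rat M1 were loaded with no-wash Fluo-4 dye for 1 h at 37C, pre-incubated 10 min with compound, then challenged with EC80 carbachol (100 nM final); kinetic calcium read 4 min, peak/basal ratio.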

[17] = biological target: Pyruvate kinase (Leishmania mexicana) (UniProt Q27686); assay: qHTS Validation Assay for Inhibitors of Leishmania Mexicana Pyruvate Kinase (AID 945);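 also: 0% = DMSO only neutral control wells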
Summary of the method: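 The enzyme is a highly purified E451W mutant of LmPYK used at 0.2 nM. It converts 0.5 mM PEP and 0.1 mM ADP over 1 h at room temperature; product ATP is quantified by luciferase luminescence relative to DMSO controls.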

[18] = biological target: Pyruvate kinase PKM (Homo sapiens) (UniProt P14618); assay: qHTS Assay for Activators of Human Muscle Pyruvate Kinase (AID 954; active = well fitted curve in the direction sought with a large enough effect, not every such curve was filed as active;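 also: 0% = uninhibited enzyme and -100% = no enzyme or full thiadiazolimine inhibition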)
Summary of the method: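 Enzyme was run at intermediate activity so both inhibitors and activators could be detected. ATP formed from ADP and PEP by 0.1 nM human PKM2 during a 1 h room-temperature incubation was quantified by coupled luciferase luminescence.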

[19] = biological target: Alpha-galactosidase (Coffea arabica) (UniProt Q42656); assay: Counterscreen for Glucocerebrosidase Inhibitors: qHTS Assay for Coffee Bean alpha-Galactosidase at pH 4.5 (AID 957);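 also: plate controls were enzyme alone for no effect and no enzyme for full effect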
Alpha-galactosidase (Coffea arabica), sequence (Q42656 whole entry, looked up): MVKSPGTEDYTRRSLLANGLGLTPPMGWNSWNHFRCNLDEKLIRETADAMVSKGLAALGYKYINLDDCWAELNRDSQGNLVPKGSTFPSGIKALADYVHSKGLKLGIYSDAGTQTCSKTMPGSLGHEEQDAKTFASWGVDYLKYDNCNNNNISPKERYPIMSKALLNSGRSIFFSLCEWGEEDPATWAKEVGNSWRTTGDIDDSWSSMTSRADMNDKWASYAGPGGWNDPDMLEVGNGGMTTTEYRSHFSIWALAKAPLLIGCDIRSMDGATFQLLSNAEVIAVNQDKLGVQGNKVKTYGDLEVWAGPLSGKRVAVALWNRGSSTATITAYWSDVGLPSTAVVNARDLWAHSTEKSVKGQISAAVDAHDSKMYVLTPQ
Summary of the method: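 Green coffee bean enzyme (2 nM final) was incubated with compounds (0.7 nM to 77 uM) and 4-methylumbelliferyl alpha-D-galactopyranoside (80 uM final) in 50 mM citric acid, 0.005% Tween-20, pH 4.5, 20 min at room temperature; AC50 from Hill fits.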

[20] = biological target: Alpha-galactosidase A (Homo sapiens) (UniProt P06280); assay: Counterscreen for Glucocerebrosidase Inhibitors: qHTS Assay for Human alpha-Galactosidase at pH 4.5 (AID 992); also: 0% is about no effect
Alpha-galactosidase A (Homo sapiens), sequence (P06280 whole entry, looked up): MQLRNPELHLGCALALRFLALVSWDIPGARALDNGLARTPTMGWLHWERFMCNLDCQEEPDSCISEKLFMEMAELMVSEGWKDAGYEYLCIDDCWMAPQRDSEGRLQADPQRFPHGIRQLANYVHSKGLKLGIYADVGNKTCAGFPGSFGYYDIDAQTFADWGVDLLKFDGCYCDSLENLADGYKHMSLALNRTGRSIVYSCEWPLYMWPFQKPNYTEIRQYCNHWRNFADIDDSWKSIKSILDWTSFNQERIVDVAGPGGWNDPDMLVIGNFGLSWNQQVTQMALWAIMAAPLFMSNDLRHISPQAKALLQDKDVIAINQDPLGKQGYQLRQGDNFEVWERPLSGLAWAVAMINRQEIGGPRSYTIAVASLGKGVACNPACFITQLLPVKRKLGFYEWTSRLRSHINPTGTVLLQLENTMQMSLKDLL
Summary of the method: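 Read-out is 4-methylumbelliferone fluorescence (365 nm excitation, 440 nm emission) after a pH 10 NaOH/glycine stop. Reactions held 2 nM enzyme and 80 uM substrate at pH 4.5 for 20 min at room temperature.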

[21] = biological target: alpha-glucosidase (Oryza sativa, rice) (UniProt Q653V4); assay: Counterscreen for Glucocerebrosidase Inhibitors: qHTS Assay for Rice alpha-Glucosidase at pH 5.0 (AID 997);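 also: 0% = full activity with enzyme and -100% = basal without enzyme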
Summary of the method: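 Rice alpha-glucosidase (4 nM final) with 400 uM 4-methylumbelliferyl-alpha-D-glucopyranoside in citrate buffer pH 5.0, 20 min at room temperature, stopped at pH 10; fluorescence 365/440 nm, compounds 0.7 nM–77 uM, AC50 from Hill fits.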

[22] = biological target: Alpha-galactosidase (Coffea arabica) (UniProt Q42656); assay: Counterscreen for Glucocerebrosidase Inhibitors: qHTS Assay for Coffee Bean alpha-Galactosidase at pH 5.9 (AID 998);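 also: plate controls were uninhibited enzyme for no effect and no-enzyme basal signal for full effect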
Summary of the method: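 Green coffee bean enzyme (2 nM) with 4-methylumbelliferyl alpha-D-galactopyranoside (80 uM) in 50 mM citric acid, 0.005% Tween-20, pH 5.9, 20 min at room temperature; compounds 0.7 nM–77 uM. Stopped at pH 10, fluorescence Ex365/Em440; Hill-fit AC50.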

[23] = biological target: Cytochrome P450 3A4 (Homo sapiens) (UniProt P08684); assay: qHTS Assay for Inhibitors and Substrates of Cytochrome P450 3A4 (AID 884); also: potency is read from the fitted curve at half-maximal effect; nearly all actives have a fitted effect of over 50% in size
Summary of the method: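 20 nM human CYP3A4 with 25 uM Luciferin-PPXE (at KM) in 200 mM KPO4, preincubated 10 min with compound; NADPH regeneration started a 60 min RT reaction. Luciferin detected by luminescence, normalized to 57 uM ketoconazole as full inhibition.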

CC[C@@](O)(C(=O)O)c1cc2n(c(=O)c1CO)Cc1cc3ccccc3nc1-2
inactive: activity change, negative = inhibition [1] 0.967% | activity change, negative = inhibition [2] -9.59% | activity, negative = inhibition [3] -0.155% | Potency [4] > 46 µM | activity change, negative = inhibition [5] 3.55% [at 11.4 µM] | outcome [6] | activity change, positive = activation [7] -36.6% [at 11.4 µM]

c1ccc2c([C@@H]3CCN(CCN4CCOCC4)C3)c[nH]c2c1
inactive: activity change, negative = inhibition [1] -11.8% | activity, negative = inhibition [3] 0.702% | Potency [4] > 46 µM | Potency [8] > 9.22 µM | outcome [6]

O=C(Nc1cc[c]([Sb](=[O])([OH])[OH])cc1)c1ccccc1
inactive: activity change, negative = inhibition [1] -1.71% | activity, negative = inhibition [3] -1.59% | Potency [4] > 46 µM | Potency [8] > 9.22 µM | activity change, negative = inhibition [5] -0.0598% [at 11.4 µM] | outcome [6] | activity change, negative = inhibition [10] 2.5% [at 11.4 µM] | Potency [11] | Potency [12]
active: Potency [9] 5.01 µM

C[C@]12CC[C@H](O)C[C@@H]1CC[C@H]1[C@H]2CC[C@]2(C)[C@H](C(=O)CO)CC[C@@H]12
inactive: activity change, negative = inhibition [1] 0.537% [at 38 µM] | activity change, negative = inhibition [2] 0.826% [at 38 µM] | activity, negative = inhibition [3] 11.8% [at 38 µM] | Potency [4] > 46 µM | Potency [8] > 46 µM | outcome [6] | outcome [13] | Potency [7] | Potency [14] | outcome [15] | Potency [16] | outcome [17] | outcome [18] | outcome [19] | outcome [20] | outcome [21] | outcome [22]

Cc1ccc(OP(=O)(Oc2ccc(C)cc2)N2C=Cc3ccccc3[C@H]2C#N)cc1
active: Potency [9] 3.98 µM | Potency [23] 2.51 µM | Potency [12] 2.51 µM
inactive: activity change, negative = inhibition [1] 0.753% | activity, negative = inhibition [3] -13.5% | activity change, negative = inhibition [5] 7.39% [at 11.4 µM] | outcome [6] | activity change, negative = inhibition [10] 45.9% [at 11.4 µM] | activity change, positive = activation [7] -91.2% [at 11.4 µM]
